Test results as given in PubChem BioAssay.
Entries with a potency or affinity are not part of this list. Results filed as inconclusive are left out. Active and inactive are the calls of the source. Unless noted, the rule behind the calls is not given here.

Columns and labels:
[1] = RMG-1 ovarian cancer cell viability loss – cherry-pick, dose response (AID 687029;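 active = signal drop whose fitted half-maximal concentration is at most twice the top valid dose, in every test run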;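 note: cells exposed to compound for 96 hours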)
[2] = IOSE-T80 viability loss, PAX8-independent line – cell-based, cherry-pick, selectivity assay for PAX8 inhibitor project, dose response (AID 687032;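 active = fitted half-maximal concentration for viability loss no higher than twice the top valid dose, in every repeat run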;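 note: cells exposed to compound for 96 h before reading; 0% = neutral control wells and -100% = 2 µM mitoxantrone kill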)
[3] = CMV-driven luciferase expression suppression in HEK293 – cell-based, luminescence, dry powder, counter-screen for Pax8 inhibitor project, dose response (AID 743020;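 active = signal-lowering compounds whose fitted half-maximal concentration is at or below twice the top tested dose in every run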;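 note: HEK293 cells stably expressing the CMV luciferase reporter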)
[4] = general cell-killing toxicity readout – plate reader, dry powder samples, cytotoxicity control for PAX8 inhibitor project, dose response (AID 743021)
[5] = toxicity toward immortalized ovarian surface epithelium – cell-based, plate reader, dry powder samples, cytotoxicity control for PAX8 inhibitor project, dose response (AID 743045);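 note: 0% = neutral control median and -100% = positive control median; more negative values mean more cell killing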
[6] = A2780 cell killing – plate reader, dry powder samples, cytotoxicity control, dose response (AID 743046);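 note: 0% = neutral control wells and -100% = cytotoxic reference compound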
[7] = OVCAR8 cell viability loss – plate reader, dry powder samples, PAX8 project, dose response (AID 743197)
[8] = IGROV1 cell killing – plate reader, dry powder samples, PAX8 inhibitor project, dose response (AID 743043);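 note: more negative means fewer viable cells or more cytotoxicity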
[9] = OVCAR-3 cell viability loss – plate reader, dry powder samples, PAX8 inhibitor project, dose response (AID 743044); conditions: max activity: at 35 µM, stronger effect = lower value unless noted

Measured: max activity

C[C@@H]1CN([C@H](C)CO)C(=O)c2cc(NS(=O)(=O)c3ccc(Cl)cc3)ccc2O[C@@H](C)CCCCO[C@H]1CN(C)Cc1ccc2c(c1)OCO2
not listed: [7] | [8] | [9]
inactive: all other assays above

Cc1ccc(S(=O)(=O)N(C)C[C@H]2Oc3cc(C#Cc4ccncc4)ccc3S(=O)(=O)N([C@@H](C)CO)C[C@H]2C)cc1
inactive: [1] | [2] | [3] | [4] | [6]

C[C@@H]1CN([C@H](C)CO)C(=O)c2cc(NC(=O)Nc3ccc(C(F)(F)F)cc3)ccc2O[C@@H](C)CCCCO[C@H]1CN(C)C(=O)c1ccccc1
inactive: [1] | [2] | [3] | [4] | [6]

C[C@@H]1CN([C@@H](C)CO)C(=O)Cc2cc(NS(=O)(=O)c3ccc(F)cc3)ccc2O[C@H]1CN(C)Cc1ccc(C(F)(F)F)cc1
not listed: [7] | [8] | [9]
inactive: all other assays above

O=C(Nc1ccc(C(F)(F)F)cc1)N1C[C@@H]2N[C@H](C1)C2c1ccc(/C=C/c2ccccc2)cc1 (stereo partly drawn)
not listed: [6] | [8] | [9]
inactive: all other assays above

Cc1ccc(S(=O)(=O)Nc2ccc3c(c2)C(=O)N([C@H](C)CO)C[C@@H](C)[C@@H](CN(C)Cc2ccc(C(F)(F)F)cc2)OCCCC[C@@H](C)O3)cc1
inactive: [1] | [2] | [3] | [4] | [6]

COc1ccccc1S(=O)(=O)N(C)C[C@H]1Oc2cc(C#CCC3CCCC3)ccc2S(=O)(=O)N([C@@H](C)CO)C[C@@H]1C
not listed: [6] | [8] | [9]
inactive: all other assays above

C[C@H]1CCCCO[C@H](CN(C)C(=O)Nc2ccc(C(F)(F)F)cc2)[C@@H](C)CN([C@@H](C)CO)C(=O)c2cc(NC(=O)CCC(F)(F)F)ccc2O1
not listed: [8] | [9]
inactive: all other assays above

O=C(C[C@@H]1C[C@H]2c3cc(NS(=O)(=O)c4ccc(F)cc4)ccc3O[C@H]2[C@H](CO)O1)NCc1ccc(Cl)cc1
inactive: [1] | [2] | [3] | [4] | [6]

O=C(C[C@H]1C[C@@H]2c3cc(NC(=O)Nc4ccc(C(F)(F)F)cc4)ccc3O[C@@H]2[C@@H](CO)O1)NCc1ccc(Cl)cc1
not listed: [8] | [9]
inactive: all other assays above

C[C@@H]1CN([C@@H](C)CO)C(=O)Cc2cc(NC(=O)CCC(F)(F)F)ccc2O[C@H]1CN(C)Cc1ccc(Oc2ccccc2)cc1
not listed: [8] | [9]
inactive: all other assays above

COc1cccc(S(=O)(=O)Nc2ccc3c(c2)[C@@H]2C[C@@H](CC(=O)NCc4ccc(Cl)cc4)O[C@@H](CO)[C@@H]2O3)c1
not listed: [8] | [9]
inactive: all other assays above

O=C(Nc1ccccc1F)N1CCCCN2[C@@H](CO)[C@@H](c3ccc(/C=C/c4ccccc4)cc3)[C@@H]2C1
not listed: [8] | [9]
inactive: all other assays above

C[C@H]1CCCCO[C@@H](CN(C)Cc2ccccc2)[C@@H](C)CN([C@@H](C)CO)C(=O)c2cc(NC(=O)Nc3ccc(C(F)(F)F)cc3)ccc2O1
not listed: [7] | [8] | [9]
inactive: all other assays above

COc1cccc(-c2ccc3c(c2)[C@@H]2[C@@H](CCN2S(=O)(=O)c2ccccc2OC)[C@H](CO)N3C)c1
not listed: [7] | [8] | [9]
inactive: all other assays above

C[C@H](CO)N1C[C@H](C)[C@@H](CN(C)Cc2ccc(-c3ccccc3)cc2)Oc2ccc(NS(=O)(=O)c3ccc(F)cc3)cc2CC1=O
not listed: [7] | [8] | [9]
inactive: all other assays above

COc1ccccc1NC(=O)N1CCCCN2[C@@H](CO)[C@@H](c3ccc(C#Cc4ccccc4)cc3)[C@@H]2C1
not listed: [7] | [8] | [9]
inactive: all other assays above

CCCC#Cc1ccc([C@@H]2[C@H](CO)N3CCCCN(S(=O)(=O)Cc4ccccc4)C[C@@H]23)cc1
not listed: [8] | [9]
inactive: all other assays above

Cc1ccccc1S(=O)(=O)N1C[C@@H]2N[C@H](C1)C2c1ccc(-c2cccc(C#N)c2)cc1 (stereo partly drawn)
inactive: [1] | [2] | [3] | [4] | [6]

C[C@@H]1CN([C@@H](C)CO)C(=O)Cc2cc(NS(=O)(=O)c3cccs3)ccc2O[C@H]1CN(C)Cc1ccc(C(F)(F)F)cc1
not listed: [8] | [9]
inactive: all other assays above

C[C@@H]1CN([C@@H](C)CO)C(=O)Cc2cc(NC(=O)Nc3ccc4c(c3)OCO4)ccc2O[C@H]1CN(C)CC1CCCCC1
not listed: [8] | [9]
inactive: all other assays above

Cc1cccc(S(=O)(=O)N2CCCCN3[C@H](CO)[C@H](c4ccc(C#CC(C)C)cc4)[C@H]3C2)c1
inactive: [1] | [2] | [3] | [4] | [6]

COc1cccc(S(=O)(=O)N2CC[C@@H]3[C@@H](CO)Nc4ccc(-c5ccccc5OC)cc4[C@@H]32)c1
inactive: [1] | [2] | [3] | [4] | [6]

O=C(Nc1cccc(F)c1)N1CCCCN2[C@@H](CO)[C@@H](c3ccc(C#Cc4ccccc4)cc3)[C@@H]2C1
not listed: [7] | [8] | [9]
inactive: all other assays above

C[C@@H]1CN([C@H](C)CO)C(=O)c2cc(NC(=O)Nc3ccc(C(F)(F)F)cc3)ccc2O[C@@H](C)CCCCO[C@@H]1CN(C)Cc1ccc2c(c1)OCO2
not listed: [7] | [8] | [9]
inactive: all other assays above

C[C@@H]1CCCCO[C@@H](CN(C)Cc2ccc(C(F)(F)F)cc2)[C@H](C)CN([C@@H](C)CO)C(=O)c2cc(NC(=O)Cc3ccccc3)ccc2O1
not listed: [7] | [8] | [9]
inactive: all other assays above

C[C@H](CO)N1C[C@H](C)[C@@H](CN(C)Cc2ccc(Oc3ccccc3)cc2)Oc2ccc(NS(=O)(=O)c3ccc(Cl)cc3)cc2CC1=O
not listed: [7] | [8] | [9]
inactive: all other assays above

C[C@@H]1CN([C@@H](C)CO)S(=O)(=O)c2ccc(C#C[C@@H](C)O)cc2O[C@H]1CN(C)Cc1ccc(-c2ccccc2)cc1
not listed: [8] | [9]
inactive: all other assays above

C[C@H]1CCCCO[C@@H](CN(C)Cc2ccc(C(F)(F)F)cc2)[C@@H](C)CN([C@@H](C)CO)C(=O)c2cc(NS(=O)(=O)c3ccc(F)cc3)ccc2O1
not listed: [7] | [8] | [9]
inactive: all other assays above

COc1ccc(S(=O)(=O)Nc2ccc3c(c2)CC(=O)N([C@@H](C)CO)C[C@H](C)[C@@H](CN(C)Cc2ccc(C(F)(F)F)cc2)O3)cc1
not listed: [4] | [9]
inactive: all other assays above

Cc1ccc(S(=O)(=O)N(C)C[C@H]2Oc3ccc(NS(=O)(=O)c4ccc(F)cc4)cc3CC(=O)N([C@H](C)CO)C[C@H]2C)cc1
inactive: [1] | [2] | [3] | [8] | [9] 12.5% [at 2.1 µM, stronger effect = lower value] | [5] | [6] | [7]

C[C@H](CO)N1C[C@H](C)[C@@H](CN(C)Cc2ccc(-c3ccccc3)cc2)Oc2ccc(NC(=O)C3CC3)cc2CC1=O
inactive: [1] | [2] | [3] | [8] | [9] 42.3% [at 2.1 µM, stronger effect = lower value] | [5] | [6] | [7]

CN(C)CC(=O)N1CCCCN2[C@H](CO)[C@H](c3ccc(/C=C/c4ccccc4)cc3)[C@H]2C1
not listed: [4] | [7] | [9]
inactive: all other assays above

C[C@H](CO)N1C[C@H](C)[C@H](CN(C)S(=O)(=O)c2ccc(Cl)cc2)Oc2c(NC(=O)Nc3ccc(F)cc3)cccc2C1=O
not listed: [4] | [7] | [9]
inactive: all other assays above

Cc1cccc(-c2ccc([C@H]3[C@H]4CN(S(=O)(=O)c5cccc(C)c5)CCCCN4[C@H]3CO)cc2)c1
not listed: [4] | [7] | [9]
inactive: all other assays above

CC(C)CC#Cc1ccc2c(c1)O[C@H](CN(C)S(=O)(=O)c1ccc(F)cc1)[C@H](C)CN([C@H](C)CO)S2(=O)=O
not listed: [4] | [7] | [9]
inactive: all other assays above

C[C@H](O)C#Cc1ccc2c(c1)O[C@@H](CN(C)Cc1ccc(-c3ccccc3)cc1)[C@@H](C)CN([C@H](C)CO)S2(=O)=O
inactive: [1] | [2] | [3] | [8] | [9] -11.2% | [5] | [6]

COc1cccc(C#Cc2ccc([C@@H]3[C@H](C#N)N(C(=O)c4ccccn4)[C@H]3CO)cc2)c1
inactive: [1] | [2] | [3] | [8] | [9] 39.4% | [5]

C[C@@H]1CN([C@H](C)CO)C(=O)c2cc(NC(=O)Nc3ccc(C(F)(F)F)cc3)ccc2O[C@@H](C)CCCCO[C@@H]1CN(C)Cc1ccncc1
inactive: [1] | [2] | [3] | [4] | [7]

COc1cccc(C#Cc2ccc([C@H]3[C@@H](C#N)N(C(=O)c4ccccn4)[C@@H]3CO)cc2)c1
inactive: [1] | [2] | [3] | [8] | [9] -22.5% [at 0.26 µM, stronger effect = lower value] | [5] | [7]
